Reference: ChEMBL document CHEMBL4513216, “Probing the Open Global Health Chemical Diversity Library for Multistage-Active Starting Points for Next-Generation Antimalarials” (ACS Infect Dis, 2020)
Screen size: about 69,000 compounds; about 8,600 (12%) showed an effect of 50% or more. The entries come from a sample that favours strong results as a whole.

What follows are molecules tested on Plasmodium berghei (assay: Screen against P. berghei liver stage (PbLuc), transformed with Luciferase, at 10uM). Details: tested at 10 uM.
Format: functional, HepG2

| SMILES | INHIBITION |
| --- | --- |
| COc1ccc(CNC2CCC(O)CC2)cc1OCCCC#N (configuration not stated) | 17.8% |
| O=S(=O)(N1CCCC1)N1C[C@@H](c2cccc(F)c2)[C@@H]2NCCCCC[C@H]21 | 43.6% |
| Cc1nccn1-c1ccc(NC(=O)C2CCCN2CC2CC2)cc1 (configuration not stated) | 55.4% |
| COCCN(C)C(=O)c1ccccc1-n1cccn1 | 63.8% |
| COCCN1C(=O)[C@@H]2CC[C@H]1CN(S(=O)(=O)c1ccc(C#N)cc1)C2 | 39.1% |
| OCC1(Cc2ccc(Cl)cc2)CCN(Cc2cccnc2)CC1 | 92% |
| Cc1ccc(CN2CCc3c(nc4cc(C5CC5)nn4c3O)C2)s1 | 44.3% |
| CO[C@@H]1CCN(S(=O)(=O)c2cccnc2)[C@@H]2CN(CC3CC3)C[C@@H]21 | 53.2% |
| O=C(NCC(F)(F)F)C1CSCN1S(=O)(=O)c1ccc(F)cc1Cl (configuration not stated) | -19.6% |
| Cc1ccc(N2CCCN(CC3CC3)C(C(C)C)C2)nn1 (configuration not stated) | 23% |
| c1nc(CN2CCCC(Cc3ccc(NC4CCCC4)nn3)C2)c[nH]1 (configuration not stated) | 13.7% |
| Cn1cc(N2CC3(COCCN(Cc4nccs4)C3)OCC2=O)cn1 (configuration not stated) | 56.7% |
| O=C(CCC(F)(F)F)N1CCCC2(CCC(=O)N(CC3CC3)C2)C1 (configuration not stated) | 59.4% |
| CC(C)CN1CCCC1c1ccc(C(=O)Nc2cc[nH]n2)s1 (configuration not stated) | 22.3% |
| Cc1ccc(-c2nn(-c3cccc(F)c3)cc2CN(CCO)CCO)o1 | 27.4% |
| Cc1ccc2c(c1)C1(CCNCC1)CC2NC(C)C (configuration not stated) | -22.7% |
| O=c1c(NCc2ccco2)c(NCC(O)CN2CCOCC2)c1=O (configuration not stated) | 48.9% |
| O=C(c1ccccn1)N1CCC(S(=O)(=O)c2ccccc2)C1 (configuration not stated) | 45.5% |
| COCCCn1cnnc1CNc1cc(C)nc2ccnn12 | 27.9% |
| COCc1cccc(CNc2cnn(C(C)(C)C)c(=O)c2Cl)c1 | 70.6% |
| O=C1OCCN1CC(=O)N1C[C@@H]2CC[C@H]1CN(C(=O)c1cccnc1)C2 | 29.6% |
| O=C(Nc1ccc(-c2ccccc2)cc1)N1C[C@@H]2CNC[C@]2(C(=O)O)C1 | 41.5% |
| CC(=O)N1CC(C)CN(C(=O)c2cnccn2)c2ccccc21 (configuration not stated) | 60.7% |
| Cc1noc(C)c1CN1CCCC1c1nnc2ccccn12 (configuration not stated) | 17.5% |

| SMILES | INHIBITION |
| --- | --- |
| Cc1ccc(CNCC2CCN(CC(O)c3ccccc3)CC2)o1 (configuration not stated) | -23.8% |
| COc1ccc2c(c1)OCC(Cc1cnccc1N)C2 (configuration not stated) | 29% |
| CC(=O)N1CCN(CCNc2snc(Cl)c2C#N)CC1 | -4.93% |
| COc1ccc(C(C#N)NC(=O)Cc2ccc(F)c(F)c2)c(OC)c1 (configuration not stated) | 17.7% |
| COc1cc(N2CCC3(CCN(Cc4cccnc4)C3=O)C2)ncn1 (configuration not stated) | 91% |
| CC(=O)c1ccc(C(=O)N2CCC(c3cc(O)nc(C)n3)CC2)s1 | 8.24% |
| CN(C)CCNC(=O)[C@H]1C[C@H]2CN(C(=O)NC3CCCC3)C[C@@H]1O2 | 6.83% |
| CCN(Cc1ccc2c(c1)OCCO2)C(=O)Cn1cccnc1=O | 37.9% |
| O=S(=O)(Nc1cnc(N2CCOCC2)nc1)c1ccc(C(F)(F)F)cc1 | -18% |
| CCS(=O)(=O)N1CCC2(CC1)CC(Oc1ccccn1)CO2 (configuration not stated) | 0.547% |
| NS(=O)(=O)CC1CCCN(C(=O)CCCC2CCCC2)C1 (configuration not stated) | 43.8% |
| CS(=O)(=O)NC[C@]12COC[C@H]1CN(C(=O)C1CC(F)(F)C1)C2 | 57.5% |
| Cc1occc1C(=O)N1Cc2nccn2CC(CN(C)C)C1 (configuration not stated) | 44.8% |
| Cc1nc(N2CCCC2)nc2c1CCN(C(=O)CC1CCCC1)CC2 | -10.3% |
| COc1ccccc1CN1CCc2c(nc(-c3ccccn3)[nH]c2=O)C1 | 25.6% |
| Fc1cccc(CN2CCC(c3noc(-c4ccncc4)n3)CC2)c1F | 28.5% |
| Cc1nc(C)c(C(=O)N2CCCC2(C)C(=O)NC2CCCC2)o1 (configuration not stated) | 46.2% |
| CCN(C(=O)CCc1ccccc1)C1CC(=O)NC1=O (configuration not stated) | 9.4% |
| CC(NC(N)=O)C(=O)N(C)Cc1cccc(C(F)(F)F)c1 (configuration not stated) | 12% |
| Cc1nc(-c2c(-c3ccccc3)ncn2CCCN2CCOCC2)c[nH]1 | 27.6% |
| CN(C)S(=O)(=O)NCC(Cc1cccc(F)c1)N1CCNC1=O (configuration not stated) | -15.3% |
| COCCN1CCC2(COCc3cnc(-c4ccccc4)nc32)C1 (configuration not stated) | 6.79% |
| CCc1nc(NC2CCCN(C(=O)c3cccs3)C2)c2cnn(C)c2n1 (configuration not stated) | 32.8% |
| COC[C@@]12CC[C@@H](N3CCOCC3)C[C@H]1CCN(c1nc(CO)cs1)C2 | 15.8% |

| SMILES | INHIBITION |
| --- | --- |
| c1ccc2c(c1)C(NC1CCCC1)CC21CCNCC1 (configuration not stated) | 71.1% |
| Cc1cnn(C2CN(Cc3nc(C(C)(C)C)no3)C2)c1 | 29.4% |
| Nc1cnc(-c2cccc3c2CCNC3)cn1 | -0.178% |
| Cc1c(C2N3CC4(C)CN2CC(C)(C3)C4=O)[nH]c(=O)[nH]c1=O (configuration not stated) | 46.6% |
| CN(C)c1cc(C(=O)Nc2cccnc2N2CCSCC2)ccn1 | 2.97% |
| Cc1n[nH]c2c1C(c1ccc(Br)cc1)SCC(=O)N2 (configuration not stated) | 61.8% |
| Oc1cc(CN2CCC(O)(Cn3ccnc3)CC2)nc2ccc(F)cc12 | 62.8% |
| c1ccc2c(c1)CC(N1CCCC(NCc3ccc4nonc4c3)C1)C2 (configuration not stated) | 50.1% |
| CCOC(=O)[C@H]1[C@@H](O)C(=O)N(C)C12CCN(C(=O)CC(C)C)CC2 | 22.2% |
| Cc1nc(CN2CCN(C(=O)c3sccc3C)CC2)cs1 | -117% |
| c1ccc2c(c1)CC(N1CCCC(NCc3cccc4nonc34)C1)C2 (configuration not stated) | 41.5% |
| CN(C)C(=O)[C@H]1C[C@@H]2CCN(C3CCOCC3)C[C@@H]2O1 | -0.371% |
| Cc1cc(NC(C)Cn2cccn2)n2nccc2n1 (configuration not stated) | 33% |
| CNC(=O)N1C[C@H]2N(c3ncccn3)CCC[C@@]2(C(=O)NCC2CC2)C1 | 17.7% |
| CC(C)[C@H]1CN(CCCO)C[C@@H]1NC(=O)CCC(F)(F)F | 20.2% |
| Cc1cccc(NC2CCN(C(=O)Nc3cccc4[nH]ccc34)CC2)n1 | 76.1% |
| Cc1ncnc2c1CCN(C(=O)c1ccncc1)CC2 | 19.5% |
| Cc1ccn2c(F)c(C(=O)N3CCC4(CCC(=O)N(C)C4)CC3)nc2c1 | 20.5% |
| CN1CC(C)(C)CN(C(=O)CCc2ccccc2)CC1=O | 24.5% |
| CN(C)S(=O)(=O)N1C[C@H]2CCC[C@@]2(COc2cccnc2)C1 | -16.9% |
| CN(C(=O)C1CCOCC1)[C@@H]1CCC[C@@H](N2CCOCC2)[C@@H]1O | 38.2% |
| CC(C)(O)CNC(=O)NCc1nccn1CCc1ccccc1 | -4.63% |
| CCO[C@@H]1CO[C@@]2(CCCN(S(=O)(=O)c3ccccc3)C2)C1 | 64.9% |
| Cc1cc(F)ccc1N1CCCC(NC(=O)CCc2ccncc2)C1 (configuration not stated) | 29% |
